The campaign covered roughly 2,100 compounds. About 1,100 (52%) were called active. Roughly 27% stayed inconclusive and do not appear here. Calls come from the whole dose curve; as a rule, active = well fitted inhibition curve with a large enough effect; inconclusive = small, poorly fitted or top-dose-only effect; inactive = no such curve, though single readings can be large or run the other way. So high a share suggests a set chosen from earlier hits. Some of the results follow.
Potency is the fitted concentration of half-maximal effect.

Chain of DNA dC->dU-editing enzyme APOBEC-3G (Homo sapiens) (Q9HC16 whole entry, looked up): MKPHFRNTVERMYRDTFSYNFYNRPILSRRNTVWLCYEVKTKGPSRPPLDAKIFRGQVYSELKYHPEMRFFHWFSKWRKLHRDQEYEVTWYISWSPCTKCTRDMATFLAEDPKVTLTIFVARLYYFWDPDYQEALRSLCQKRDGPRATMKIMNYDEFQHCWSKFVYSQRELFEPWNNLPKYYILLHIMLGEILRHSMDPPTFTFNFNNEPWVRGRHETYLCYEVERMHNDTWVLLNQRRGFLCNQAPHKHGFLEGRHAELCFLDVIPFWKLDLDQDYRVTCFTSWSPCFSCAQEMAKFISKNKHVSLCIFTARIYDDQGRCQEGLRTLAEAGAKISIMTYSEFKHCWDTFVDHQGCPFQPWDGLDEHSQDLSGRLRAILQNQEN

This assay addresses DNA dC->dU-editing enzyme APOBEC-3G (Homo sapiens) (UniProt Q9HC16). Kind of assay: qHTS for inhibitors of Vif-A3G interactions: Cherry picks counterscreen.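 For max response: max response given as percent of control signal.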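 Note: hits raise yellow fluorescence by blocking Vif-driven A3G-eYFP degradation; nearly all actives have a fitted effect of over 70% in size.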 The following applies: HeLa A3G-eYFP + Vif (tagged APOBEC3G with the HIV-1 protein that degrades it), eYFP fluorescence, 24 h. In short, it runs like this:
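Readout is eYFP fluorescence (488 nm excitation, 500-530 nm emission) measured on Acumen Explorer after 24 h compound exposure, several concentrations, at 37 deg C. Cells: HeLa stably co-expressing Vif and C-terminally eYFP-tagged A3G; MG132 positive control.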
A general note: Quantitative high-throughput screening tests each substance at several concentrations.
Consider `CN(C)c1ccc(C=Cc2nccc3ccccc23)cc1`, for which the Potency was 14 µM (active).

In the case of `COc1cccc(NC(=O)c2oc3ccc(S(=O)(=O)N4CCC5(CC4)OCCO5)cc3c2C)c1`, the Potency is 23.1 µM (active).

Turning to `Cc1c(N=C2N=C(NC(=O)c3cccs3)c3ccccc32)c(=O)n(-c2ccccc2)n1C`, the Potency is 12.5 µM (active).

For `COc1ccc(C(=O)C(C)[n+]2ccc(C)c3ccccc32)cc1[N+](=O)[O-]` (centres undefined), the max response was 3.16% (inactive).

For the compound `COc1ccc(C(=O)N/N=C/c2cc(Br)ccc2O)cc1OC`, the max response is -1.25% (inactive).

In the case of `c1ccc(-c2cnn3c(-c4ccccc4)c(-c4ccccc4)nc3n2)cc1`, the Potency is 2.59 µM (active).

For `O=C(O)c1ccccc1/C=N/Nc1ccc(S(=O)(=O)N2CCOCC2)cc1[N+](=O)[O-]`, the max response was -0.239% (inactive).

Take `COc1cc2c(cc1OC)C(C)N(C(=O)c1cc(Cl)nc(Cl)c1)CC2` (centres undefined): the Potency was 12.5 µM (active).

In the case of `O=C(C[n+]1cccc2cc(Cl)ccc21)c1ccc(I)cc1`, the Potency was 18.4 µM (active).

As to `COc1ccc(-c2cc(C(F)F)n3ncc(C(=O)N4CCc5ccccc54)c3n2)cc1`, the Potency is 2.23 µM (active).

In the case of `CC(C)n1cc(/C=C/c2cc[n+](C)cc2)c2ccccc21`, the Potency is 3.53 µM (active).

For the compound `CC(C)(C)OC(=O)NC(Cc1ccccc1)C(=O)N1CCC(C(=O)NCC(=O)Nc2ccc(F)cc2)CC1` (centres undefined), the Potency is 23.1 µM (active).

For the compound `CCOc1ccc(CCNC(=O)c2ccc(Cn3c(=O)c4cccn4c4cccnc43)cc2)cc1`, the max response was -3.64% (inactive).

As for `CCOC(=O)c1ccc(NC(=O)CSc2nc(-c3cccs3)cc(C(F)(F)F)c2C#N)cc1`, the Potency is 23.1 µM (active).

In the case of `Cc1ccc(C(=O)NCCn2c(N)c(C#N)c3nc4ccccc4nc32)cc1`, the Potency is 23.1 µM (active).

Take `COc1cc(OC)cc(C(=O)Nc2ccc(N3CCN(C(=O)c4cccs4)CC3)cc2)c1`: the Potency was 6.27 µM (active).

`NC(=O)c1cccc(-c2ccnc3c2CC(C(=O)NCc2ccco2)O3)c1` (centres undefined): the Potency is 17.7 µM (active).

For `Cc1ccc(Cl)cc1NC(=O)Nc1cn(CC(C)C)c(=O)c2ccccc12`, the max response was 10.5% (inactive).

For the compound `CCN(CC)c1nc(C)c(C(=S)Nc2cc([N+](=O)[O-])ccc2Cl)s1`, the max response is -7.53% (inactive).

As to `CCOc1ccc(C2CC(c3c(O)c4ccccc4oc3=O)=NN2c2ccccc2)cc1OC` (centres undefined), the Potency was 5.17 µM (active).

Regarding `CC(=O)c1cc(NC(=O)c2ccc(Cl)cc2)c(=O)oc1/C=C/N(C)C`, the Potency was 7.04 µM (active).

`CCN(CC)c1ccc(/C=C/c2cccc[n+]2C)c(OC)c1`: the Potency is 7.04 µM (active).

As for `O=C(Cn1nc2c(cc1=O)CCCC2)NCc1ccc(Cl)cc1`, the Potency is 13 µM (active).

Take `Cc1ccc(C2=NN(C(=O)c3cccs3)C(c3ccccc3O)C2)cc1` (centres undefined): the max response is 20.9% (inactive).

Source of the values: PubChem BioAssay AID651813 (National Center for Advancing Translational Sciences (NCATS), 2012).
